Each structure is given as a SMILES string. Active and inactive are the calls of the source. The call rests on the fitted dose curve; in most records, active means well fitted cell-killing curve with a large enough effect in the repeat runs; inconclusive means weak or mixed curves, or effect the other way; inactive means flat fitted curve, though single readings scatter.
On the % scale 0 is the no-effect control and ±100 the full control effect.

This experiment can be described thus: qHTS assay to identify small molecule HDAC inhibitors - cell viability counter screen (AID 1259365). Further: nearly all actives have a fitted effect of over 50% in size. The following applies: HCT-116 viability, CellTiter-Glo ATP luminescence, 2 h; series mostly up to 92.4 µM. The source says:
U.S. Tox21 Program National Center for Advancing Translational Sciences [NCATS] NIH Chemical Genomics Center [NCGC] U.S. Environmental Protection Agency [EPA] National Institutes of Environmental Health Sciences [NIEHS] National Toxicology Program [NTP] U.S. Food and Drug Administration [FDA] Tox21 Assay Overview: Histone deacetylases (HDACs) are a group of epigenetic enzymes that regulate gene expression by histone deacetylation. HDACs are capable of introducing epigenetic modifications and such aberrations contribute to the onset and progression of several human diseases, thus making HDACs a popular therapeutic target. For identifying endogenous class I/II HDAC inhibitors a homogenous, luminogenic HDAC I/II cell based assay was used to measure the relative activity of class I and II HDACs from cells. Wild type HCT-116 cells were used to screen Tox21 compound libraries for identifying class I/II HDAC inhibitors.
Tox21 Assay Protocol Summary: HCT-116 cells were dispensed at 1,500 per well in 5uL of culture medium into white solid bottom 1536-well plates (Greiner Bio-One, Monroe, NC) using a Multidrop Combi (Thermo Scientific, Waltham, MA) dispenser. The assay plates were incubated at 37 C and 5% CO2 for an overnight, and then 23nL of compounds dissolved in DMSO and positive control were transferred using a Pintool station (Wako, San Diego, CA). The assay plates were incubated at 37C and 5% CO2 for 2hr. After compound treatment, 4uL of CellTiter-Glo reagent (Promega Corporation, Madison, WI) was added to each well of the assay plates using Flying Reagent Dispenser (FRD, Aurora Discovery, San Diego, CA) and incubated the assay plates at room temperature for 30min. The luminescence signal was quantified using a ViewLux plate reader (Perkin Elmer, Shelton, CT).
For orientation: qHTS replaces the single test concentration by a dilution series.
Take `CN1CCN(c2cc3c(nn2)Oc2ccccc2N3C)CC1`: the activity change, negative = cytotoxicity is 2.56% [at 19 µM] (inactive).
In the case of `Cc1ccnc(NS(=O)(=O)c2ccc(N)cc2)n1`, the result was inactive.
`CC(C)C[C@@H](N)C(=O)O`: the activity change, negative = cytotoxicity was -1.99% [at 19 µM] (inactive).
`CC1(C)[C@@H]2CC[C@@]1(C)[C@H](O)C2`: the result was inactive.
On to `O=CN(CCO)CCO`, for which the call was inactive.
Regarding `CN1[C@@H]2CC[C@H]1CC(OC(=O)C(O)c1ccccc1)C2` (stereo not given in full), the outcome was inactive.
Regarding `Clc1cc(Cl)cc(Cl)c1`, the compound was called inactive.
In the case of `O=C(O)CC(C(=O)O)S(=O)(=O)O` (stereo not given), the outcome was inactive.
The same measure, in the same setting: to `NC(=O)N1c2ccccc2CC(=O)c2ccccc21` belongs “inactive”.
For `CC(C)(C#N)Nc1nc(Cl)nc(NC2CC2)n1`, the result was inactive.
As for `O=S(=O)(O)c1cccc(S(=O)(=O)O)c1`, the outcome was inactive.
Regarding `CCO[Si](OCC)(OCC)c1ccccc1`, the compound was called inactive.
With `CC(C)=CCC/C(C)=C/C#N`, the result was inactive.
Take `CC(=O)N1C[C@H](O)C[C@H]1C(=O)O`: the call was inactive.
With `C[C@@H]1CCC[C@H](C)N1`, the compound was classed as inactive.
On the same count and under the same terms, then `CCCCCCCCCCCCSC`, with “inactive”; and `c1ccc2sc(SN3CCOCC3)nc2c1`, with “inactive”; and `O=[N+]([O-])c1ccc(/C=N\O)o1`, with “inactive”.
For the compound `CN1CCC(=C2c3ccccc3CCc3cccnc32)CC1`, the compound was called inactive.
The same measure, in the same setting: to `CCCCN(CCC(=O)OCC)C(C)=O` belongs “inactive”; to `CCCCCCC#CC(=O)OC`, “inactive”.
Regarding `CC/C=C\CCOC(C)OCC` (stereo not given), the outcome was inactive.
As to `CCOc1ccc2nc(S(N)(=O)=O)sc2c1`, the compound was classed as inactive.
With `Nc1c2c(nc3c1CCC3)CCCC2`, the compound was called inactive.
In the case of `Nc1ccn([C@@H]2O[C@H](CO)[C@@H](O)C2O)c(=O)n1` (stereo not given in full), the compound was classed as inactive.
Turning to `O=C(O)Cc1csc(-c2ccc(Cl)cc2)n1`, the call was inactive.
`CCOC(=O)COC(=O)c1ccccc1C(=O)OCC`: the compound was called inactive.
`NCCCC[C@H](N[C@@H](CCc1ccccc1)C(=O)O)C(=O)N1CCC[C@H]1C(=O)O`: the outcome was inactive.
With `CC(C)C(=O)OC(=O)C(C)C`, the result was inactive.
For the compound `CC(COc1ccccc1)NN` (stereo not given), the outcome was inactive.
On the same count and under the same terms, then `Nc1ccn([C@@H]2O[C@H](CO)[C@@H](O)C2(F)F)c(=O)n1`, with “inactive”; and `FB(F)F`, with “inactive”.
For the compound `[Ca+2]`, the call was inactive.
With `CC[N+](CC)(CC(=O)Nc1c(C)cccc1C)Cc1ccccc1` (tested in a mixture with another compound), the call was inactive.
Regarding `Cc1cc(C)c(N=Nc2c(O)c(S(=O)(=O)O)cc3cc(S(=O)(=O)O)ccc23)cc1C`, the activity change, negative = cytotoxicity is -2.91% [at 8.39 µM] (inactive).
As for `[K+]`, the outcome was inactive.
Regarding `CC1=CC(=O)[C@H]2C[C@@H]1C2(C)C`, the compound was called inactive.
Regarding `CN(C)CCN(C)CCN(C)C`, the call was inactive.
In the case of `C[C@H]1[C@H](NC(=O)/C(=N/OC(C)(C)C(=O)O)c2csc(N)n2)C(=O)N1S(=O)(=O)O` (stereo in doubt), the compound was called inactive.
Same read-out and setting: to `CCN(CC#N)c1cccc(C)c1` belongs “inactive”.

(Values after PubChem BioAssay (Tox21).)
